From PubChem
A549 viability: Nrf2 qHTS screen for inhibitors: counterscreen for cytotoxicity; Potency, µM (doses to about 46 µM), for the others: at the highest dose activity change, negative = cytotoxicity, usual class: inhibitors; A549 ARE-Fluc cells, CellTiter-Fluor viability, 18-24 h; hit rate 0.16% among 390,000; AID 504648, 2011; also: potency is read from the fitted curve at half-maximal effect
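A549 ARE_Fluc cells in 5% FBS OPTI-MEM were exposed to compounds in concentration-response for 18-24 h at 37 deg C. Viability was read by CellTiter-Fluor fluorescence (Ex 405/Em 525) after 30 min, before the luciferase read.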
KB-3-1 tox: qHTS assay for MDR1-selective chemotherapeutics: Primary screen using the parental adenocarcinoma cell KB-3-1 | KB-3-1 viability, CellTiter-Glo ATP luminescence, 72 h | Potency, µM (doses to about 46.1 µM), hits mostly cytotoxic | hit rate 1.4% among 400,000 | AID 1347075, 2019; also: potency is read from the fitted curve at half-maximal effect; nearly all actives have a fitted effect of over 60% in size
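Using CellTiter-Glo luminescence, growth of non-resistant KB-3-1 adenocarcinoma cells is assessed 72 h after pin-tool compound addition at 37 °C. Normalized responses across the concentration series yield fitted curves.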
KB-V1 MDR tox: qHTS assay for MDR1-selective chemotherapeutics: Primary screen using the drug-selected MDR subline cells KB-V1; KB-V1 MDR cells viability, CellTiter-Glo, 72 h; Potency, µM (top dose mostly 46.1 µM), actives largely listed as cytotoxic; hit rate 3.4% among 400,000; also: potency is read from the fitted curve at half-maximal effect; nearly all actives have a fitted effect of over 60% in size
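KB-V1 MDR subline cells in DMEM (phenol-red free, 10% FBS) exposed to compounds in qHTS concentration series for 72 h at 37 degrees C. Viability read by CellTiter-Glo luminescence; concentration-effect curves fitted after normalization and correction.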
Nrf2 block: Nrf2 qHTS screen for inhibitors | AID 504444, 2011 | A549 ARE-Fluc reporter, luciferase luminescence, 18-24 h | Potency, µM (series often up to 46 µM), for the others: top-dose activity change, negative = inhibition, actives largely listed as inhibitors | hit rate 2.1% among 360,000; also: potency is read from the fitted curve at half-maximal effect; nearly all actives have a fitted effect of over 60% in size
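Cells were seeded and rested 2 h, then exposed to compounds for 18-24 h. CellTiter-Fluor was read first as a viability measure. BugLite was added 15 min before the final luminescent read of ARE-luciferase activity in A549 cells.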
PI4K2A inh: qHTS for small molecular inhibitors of PI4K2A. purified PI4K2A, ADP-Glo luminescence, 1 h; active compounds read low. hit rate 0.13% among 420,000. activity change, negative = inhibition, % at 76.9 µM. Phosphatidylinositol 4-kinase type 2-alpha (Homo sapiens), Q9BTU6; in the data active = activity change below about -50%; inconclusive = mostly about -30% to -49%;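 also: -100% = wells without enzyme as full effect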
Target sequence (Q9BTU6 whole entry, looked up): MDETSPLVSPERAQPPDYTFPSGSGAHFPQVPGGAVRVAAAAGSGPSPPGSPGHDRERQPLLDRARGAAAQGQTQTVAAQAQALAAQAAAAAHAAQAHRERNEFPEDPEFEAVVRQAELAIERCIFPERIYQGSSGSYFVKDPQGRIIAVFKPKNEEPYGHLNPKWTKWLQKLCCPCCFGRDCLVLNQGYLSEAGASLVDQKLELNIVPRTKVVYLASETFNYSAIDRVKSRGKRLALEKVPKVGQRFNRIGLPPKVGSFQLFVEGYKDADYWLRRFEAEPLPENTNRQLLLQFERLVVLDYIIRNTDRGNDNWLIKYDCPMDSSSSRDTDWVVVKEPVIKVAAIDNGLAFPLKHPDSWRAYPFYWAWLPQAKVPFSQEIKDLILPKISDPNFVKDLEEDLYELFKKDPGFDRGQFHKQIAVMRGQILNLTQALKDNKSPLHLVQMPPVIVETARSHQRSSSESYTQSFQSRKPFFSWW
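Compounds are screened against recombinant PI4K2A using PI as substrate and ATP, the latter dispensed at 300 microM. Reactions run one hour at ambient temperature before ADP-Glo detection; full inhibition defined by wells lacking enzyme.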
Giardia kill: Small Molecules that selectively kill Giardia lamblia: qHTS. Giardia lamblia trophozoite viability. activity change, % at 7.66 µM, hits read low. hit rate 0.15% among 340,000; in the data active = activity change below about -80%; inconclusive = between about -30% and that limit;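 also: parasites exposed to compound for two days anaerobically before the ATP read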
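Luminescent ATP signal served as the viability read-out, measured 15-30 min after adding ATP detection reagent to trophozoites that had been incubated with compounds for 48 hrs at 37 deg C anaerobically at 100 cells/well.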
An asterisk follows results filed as active; i = inactive; ? = inconclusive; nt = no result given. A selection: hits, their analogues and other compounds. The true share with any hit is near 5.7%. Unless noted, calls follow the shape of the dose curve; as a rule, active = well fitted curve in the direction sought with a large enough effect; inconclusive = small, poorly fitted or top-dose-only effect, or another doubt; inactive = no such curve, though single readings can be large; an effect the other way counts as inactive or inconclusive. Unless noted, % is scaled to controls: 0 for no effect and ±100 for the full control effect.

SMILES	A549 viability	KB-3-1 tox	KB-V1 MDR tox	Nrf2 block	PI4K2A inh	Giardia kill
O=C(c1cccc(C(=O)N2CCN(c3ccccc3)CC2)c1)N1CCN(c2ccccc2)CC1	-2%	i	?	nt	-5	11
c1ccc(CC[n+]2ccncc2)cc1	nt	i	i	nt	nt	nt
Cc1ccc(-c2c[n+](CC(=O)OCc3ccccc3)c3n2CCC3)cc1	-1%	i	i	1%	-2	4
COc1cccc(C(=O)Nc2sc3c(c2C#N)CCN(C(C)=O)C3)c1	-16%	5.2µM*	?	-6%	-2	0
COc1ccc(C2c3ccccc3Oc3ncn(CCN4CCOCC4)c(=N)c32)cc1OC (centres undefined)	0%	nt	nt	?	nt	nt
CCCCOc1ccc(CC(=O)N(C)O)cc1	nt	?	i	nt	nt	nt
CN(C(=O)c1cccc(NC(=O)Cc2ccc(NC(=O)C3CCCN(C(=O)CCc4ccccc4)C3)cc2)c1)C1CCC1 (centres undefined)	-13%	i	i	16µM*	2	-22
COc1cc(NC(=O)C2CCN(c3nnc(-n4cccc4)s3)CC2)cc(OC)c1	nt	nt	nt	nt	2	nt
C[C@@H](NC(=O)C[C@H]1CC[C@H]2[C@@H](COc3ccc(NC(=O)Nc4ccccc4)cc3C(=O)N2C)O1)c1ccccc1	nt	nt	nt	nt	-8	nt
CCOC(=O)CCn1nc(-c2ccc(Cl)cc2)cc1N	-6%	21µM*	?	8%	15	-14
C=CCN(Cc1ccc(OC)c(OC)c1)C(=O)c1cc2cc(F)ccc2[nH]1	?	i	i	23µM*	7	1
CC1(C)Cc2nc3sc4c(=O)n(CC(=O)NCc5ccccc5)cnc4c3cc2CO1	-19%	2.6µM*	3.7µM*	0%	1	15
CCOC(=O)Cn1c(=O)n(CC2CCCO2)c2nc(-c3ccc(CC)cc3)nc(C(N)=O)c21 (centres undefined)	-2%	i	?	nt	0	nt
Cc1ccc2nc(-c3ccc(Cl)c(NC(=O)c4ccc5c(c4)OCCO5)c3)oc2c1	4%	i	i	?	-13	nt
Cc1ccc(Cn2cc(CN3[C@H](CC(C)C)COc4cc(Br)ccc4S3(=O)=O)nn2)cc1	nt	nt	nt	nt	-3	nt
CC(=O)N1c2ccccc2C(C)=NCC1C(=O)NC1CCCCC1 (centres undefined)	nt	nt	nt	nt	2	nt
O=C(N/N=C\c1cccc(Cl)c1)c1ccc(Cn2cc(Br)c([N+](=O)[O-])n2)o1	-20%	?	21µM*	?	-3	10
CCOc1ccc2nc(N/C(N)=N/C(=S)Nc3cccc(C)c3)nc(C)c2c1	3%	i	23µM*	15%	-1	-10
O=C(Nc1ccncc1)c1cccc(S(=O)(=O)N2CCCC2)c1	-19%	i	?	8.2µM*	-1	-2
CCOC(=O)/C(=C\C=C\c1ccccc1)NC(=O)c1ccccc1	-15%	i	4.6µM*	9.2µM*	0	-7
CC(C)CCCC(C)NCCC(C)C (centres undefined)	nt	nt	nt	nt	-1	nt
CC(C)(C)n1nnnc1C(c1cccs1)N(Cc1ccccc1)Cc1ccco1 (centres undefined)	-9%	?	i	21µM*	14	-18
Cc1ccc(S(=O)(=O)NCC(=O)NCC(=O)N(C)Cc2ccc3ccccc3c2)cc1C	-6%	?	13µM*	?	-5	3
Nc1cc(N)[nH]c(=S)n1	nt	i	i	nt	nt	nt
Cc1csc(NC(=O)CSc2nc3[nH]c(=O)cc(O)c3s2)n1	?	4.1µM*	21µM*	-9%	-10	-87*
SMILES	A549 viability	KB-3-1 tox	KB-V1 MDR tox	Nrf2 block	PI4K2A inh	Giardia kill
CCCCCc1ccc(-c2ccc(=O)[nH]n2)cc1	-9%	6.5µM*	5.2µM*	21%	0	-14
COc1ccccc1N=c1oc2cc(O)ccc2cc1C(N)=O	17%	?	?	?	-52*	-4
COc1ccc(Cl)cc1C(=O)NCc1ccco1	-2%	i	i	?	-3	-3
COc1ccc(-n2nnnc2/C=C\Nc2ccccc2C(=O)c2ccccc2)cc1	-14%	5.8µM*	4.6µM*	-13%	4	9
COc1ccc2c(c1)c1nnc(SC)nc1n2Cc1ccccc1	8%	nt	nt	16%	nt	2
Cc1ccc(OCCn2c(=S)[nH]c3ccccc32)c(C(C)C)c1	-5%	15µM*	i	-22%	0	17
CCNc1nc(NCC)nc(-n2cc(C(=O)c3cc(Cl)ccc3O)cn2)n1	-4%	?	?	7%	nt	-4
O=S(=O)(c1ccc2c(c1)OCCO2)N1CCN(S(=O)(=O)c2ccc(Br)cc2F)CC1	-6%	nt	nt	-4%	nt	nt
O=C1CC(N(Cc2cccs2)C(=O)Nc2ccccc2)C(=O)N1c1ccc(Cl)cc1 (centres undefined)	-9%	i	18µM*	-28%	-8	-5
COc1ccc(-c2c(S(=O)(=O)c3ccccc3)cnn2-c2ccccc2)cc1	2%	?	23µM*	?	0	6
O=S(=O)(NC[C@@H]1CCC[C@H](CNS(=O)(=O)c2c(F)cccc2F)C1)c1ccc2c(c1)OCCO2	-12%	nt	nt	?	nt	nt
O=C1C2C3C=CC(C4CC34)C2C(=O)N1/N=C/c1ccc([N+](=O)[O-])o1 (centres undefined)	-13%	16µM*	?	?	0	-19
Cc1cccc(OCc2nnc(SCC(=O)N(C(C)C)C(C)C)n2Cc2ccco2)c1C	1%	i	10µM*	-9%	-11	21
COc1ccc(NC(=O)c2ccc(Cl)c(S(=O)(=O)N3CCc4ccccc4C3)c2)cn1	-11%	i	4.6µM*	?	2	2
COc1ccc(C(=O)NC(C(=O)N2CCN(c3ccccc3O)CC2)C(C)C)cc1 (centres undefined)	-8%	i	?	1%	2	16
CC(=O)Nc1ccc(-c2ccnc3c2CC(C(=O)NCc2ccccc2)O3)cc1 (centres undefined)	nt	0.065µM*	1.3µM*	nt	-1	nt
O=C(NC1CCCC1)c1cnn2c1NC(=C1CC1)C=C2C(F)F	nt	?	i	nt	nt	nt
O=C(Nc1ccncc1)Nc1cccc(C(F)(F)F)c1	0%	i	i	?	1	-2
Cc1cccc(NC(=O)Nc2c(-c3ccc(C(F)(F)F)cc3)nc3ncccn23)c1	nt	nt	nt	nt	6	nt
Cn1nc(C(F)(F)F)c(/C=N/OC(=O)c2ccccc2)c1Sc1ccc(Cl)cc1	-7%	?	i	15µM*	3	2
